This is a sample that favours compounds with a hit; in the whole collection about 12% have one here.
Arbovirus inh – antivirals against arbovirus infection, primary screen, cell-based, full library, 10K replicate subset. arbovirus infection cell-based antiviral screen. inhibition, % at 10 µM. actives 0.37% (n = 200,000). AID 1251, 2008; in the data active means inhibition above about 30%
CHOP inhibitor – inhibitors of CHOP promoter induction, primary screen, cell-based, unfolded protein response, luciferase reporter. AID 2732, 2010. inhibition, % at 10 µM. actives 3.8% (n = 220,000). CHO-K1 CHOP-promoter luciferase, tunicamycin-induced, 15-18 h;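 active means compounds that reduced the stress-induced luciferase reporter signal by more than about 70% of percent inhibition, limit read from the data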;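 further: 0% = tunicamycin plus vehicle and 100% = wells without tunicamycin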
WT yeast gro inh – growth inhibition of WT strain, primary screen, mitochondrial fusion inhibitor project, WT and mutant strains, chemical genetic. mitochondrial fusion phenotypic screen. inhibition, % at 10 µM. actives 2.1% (n = 190,000); in the data active means inhibition above about 58%; tested in S. cerevisiae
L major viab – Leishmania major promastigote growth inhibition, primary screen; Leishmania major promastigotes, resazurin fluorescence viability; inhibition, % at 10 µM; actives 9% (n = 200,000); in the data active means inhibition above about 50%;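 further: promastigotes grown with compound for 44 hours at 28 °C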
Starred values were filed as active, the others as inactive; · = not tested or not shown.

SMILES	Arbovirus inh	CHOP inhibitor	WT yeast gro inh	L major viab
CCc1nn(C)c2c(=O)c(=O)c2n(C)[nH]1	·	15	·	·
COc1ccc(C)cc1S(=O)(=O)N(CC(=O)Nc1cccc([N+](=O)[O-])c1)c1ccc(C)c(C)c1	6	-30	-3	50*
CCn1c2ccccc2c2cc(CN3CCN(S(=O)(=O)Cc4ccccc4)CC3)ccc21	3	59	-13	55*
Cc1ccc(S(=O)(=O)N(CC(=O)N2CCC(C)CC2)c2ccccc2)cc1	-2	1	2	6
O=[N+]([O-])c1ccc(-c2nc(-c3ccc(F)cc3)c(-c3ccncc3)[nH]2)cc1	·	15	·	·
CCC(C(=O)Nc1ccc(C(=O)N2CCCC2)cc1)c1ccccc1 (stereo not given)	-8	22	0	2
CSCc1nc2scc(-c3ccccc3)c2c(=O)[nH]1	-5	5	0	18
CC(=O)Nc1cccc(NC(=O)c2cc(-c3cccnc3)nc3ccc(Br)cc23)c1	10	-3	2	-1
Cc1nnc2sc(SCC(=O)Nc3ccc(Cl)cc3)nn2c1=O	-12	-2	1	8
CCOC(=O)C1CCCN(S(=O)(=O)c2ccc(Br)s2)C1 (stereo not given)	4	31	-12	-4
Cc1ccc(C)c2[nH]c(=O)c(CN(Cc3ccc4c(c3)OCO4)Cc3nnnn3Cc3ccco3)cc12	-20	26	30	58*
Oc1c(CN2CCOCC2)cc(COCc2ccccc2)c2cccnc12	-21	·	-13	100*
CCOC(=O)CCCNC(=O)COC(=O)c1cccc(F)c1	0	48	0	-5
C=C(C)C1CC=C(C)/C(=N/NC(=O)COc2cccc3ccccc23)C1 (stereo not given)	-12	-5	12	1
COc1ccc(-c2cn3cc(C)ccc3n2)cc1Br	-8	22	21	84*
Cc1ccccc1OCc1nnc(SCC(=O)Nc2ccc3nc(SCC(=O)Nc4ccccc4)sc3c2)n1C	-14	40	21	-5
COCCN(CCOC)S(=O)(=O)c1ccc(C(=O)Nc2nnc(C3CC3)o2)cc1	7	9	10	-6
NS(=O)(=O)c1ccc(NNC(=O)c2ccccc2C(=O)O)cc1	·	-4	·	·
COc1cc(-c2nc(-c3ccc4c(c3)-c3ccccc3S4(=O)=O)c(-c3ccccc3)[nH]2)cc(OC)c1OC	-26	46	10	99*
CC(C)C(NC(=O)c1ccc(F)cc1)C(=O)Nc1cccnc1 (stereo not given)	13	14	-10	-5
OC(CNCc1ccco1)COc1ccccc1 (stereo not given)	4	8	16	-6
O=C(N/C(=C/c1cccc([N+](=O)[O-])c1)C(=O)N1CCCCCC1)c1cccs1	-6	-20	3	61*
CCOCCCNC(=S)N1CCCN(c2nc3c(C)c(C)ccc3cc2C#N)CC1	1	3	74*	13
CN(C)C(=O)C(CCN1CCC(O)(c2ccc(Cl)cc2)CC1)(c1ccccc1)c1ccccc1	-43	-16	6	97*
O=C(CCN1C(=O)c2ccccc2C1=O)Oc1ccc2ccccc2c1	19	39	-13	-5
SMILES	Arbovirus inh	CHOP inhibitor	WT yeast gro inh	L major viab
COC(=O)c1ccc(NC(=S)NC2CC3CCC2C3)cc1 (stereo not given)	16	-11	43	73*
O=C(NC1CC1)c1ccc2c(c1)C1C3CCC(C3)C1C(c1ccccc1)N2 (stereo not given)	-25	27	71*	36
COCCCNCCCOc1ccc(C(C)(C)c2ccccc2)cc1	-24	46	45	99*
CN(C)/C=C/C(=C\C(=O)C(F)(F)F)Nc1ccc(C(F)(F)F)cc1	-6	21	-20	-8
COc1ccc(CCNCC(O)c2ccccc2)cc1 (stereo not given)	31*	-30	-8	-2
O=c1c2ccccc2c(C=Nc2ccccc2O)c(O)n1-c1nccs1	·	4	·	·
CC(=O)c1cccc(NC(=S)N2CCN(CCN3C(=O)c4cccc5cccc(c45)C3=O)CC2)c1	14	-12	-13	42
O=C(c1ccccc1)C(C(=O)N1CCc2ccccc2C1)n1ccccc1=O (stereo not given)	6	22	-26	73*
Cc1ccc(S(=O)(=O)N2CC=C(C(=O)NC3CC3)CC2)cc1	·	-15	·	·
N#CCC(=O)Nc1ccc(C(=O)Nc2cccc(S(N)(=O)=O)c2)cc1	·	-2	·	·
